From PubChem BioAssay
FMDV antiviral: antivirals against foot and mouth disease virus; FMDV antiviral cell-based qHTS; Potency, µM (titrated, usually from 57.9 µM), inactives show at the top dose activity change, negative = inhibition, hits mostly inhibitors; 410,000 tested, 1.2% active; AID 1159524; calls by dose curve; tested in HEK293T cells; note: read-out not given here; potency is the fitted concentration of half-maximal effect; nearly all actives have a fitted effect of over 45% in size
VACV Venus inh: inhibitors of vaccinia virus (Venus reporter); Vaccinia virus Venus reporter expression, fluorescence; Potency, µM (series often up to 36.5 µM), for inactives: at the highest dose activity change, negative = inhibition, most hits filed as inhibitors; 330,000 tested, 0.46% active; AID 720580; calls by dose curve; tested in A549 cells; note: potency is the fitted concentration of half-maximal effect; nearly all actives have a fitted effect of over 30% in size
VACV mCherry inh: vaccinia inhibition (mCherry reporter) | Vaccinia virus mCherry reporter infection, fluorescence | Potency, µM (titrated, usually from 36.5 µM), for inactives: at the highest dose activity change, negative = inhibition, most hits filed as inhibitors | 310,000 tested, 0.63% active; calls by dose curve; tested in A549 cells; note: potency is the fitted concentration of half-maximal effect; nearly all actives have a fitted effect of over 35% in size
HCV inhibitor: inhibitors of hepatitis C virus infection; Huh7.5.1 HCVcc-Cre infection, luciferase reporter, 44 h; 340,000 tested, 3.4% active; Potency, µM (series often up to 41.8 µM), inactives show at the highest dose activity change, negative = inhibition, actives largely listed as inhibitors; AID 651820; active = well fitted inhibition curve with a large enough effect; inconclusive = small, poorly fitted or top-dose-only effect, or another doubt; inactive = no such curve, though single readings can be large or run the other way; note: potency is the fitted concentration of half-maximal effect
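A cell-based infection assay in which seeded cells (1,000 per well) receive test compound after 4 h, are inoculated with HCVcc-Cre at approximately 0.5 moi, and are incubated 44 h before luminescence detection.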
HCMV antiviral: blocks human cytomegalovirus replication; HFF cells, HCMV-luciferase reporter, 72 h; active compounds read low; activity change, negative = inhibition, % at 57.5 µM; 410,000 tested, 4.5% active; AID 1259415; in the data active = activity change below about -60%; inconclusive = no clear call, values can overlap the other calls; inactive = above about -39%
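Screen run at 2 compound doses on HFFs infected with reporter HCMV, MOI 1 PFU/cell. Luciferase activity from cell lysates at 72 h post infection gave inhibition relative to buffer-only and Salinomycin wells.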
* = called active by the depositor; i = inactive; ? = inconclusive; · = not tested or not shown; [ ] = another dose, or the depositor's remark. Rows were chosen to be rich in hits. Some 7.3% of all compounds tested hit in one or more screens of this group. % is set by controls: 0 for no effect and ±100 for the full control effect.

SMILES	FMDV antiviral	VACV Venus inh	VACV mCherry inh	HCV inhibitor	HCMV antiviral
CNc1nc2cnc(Nc3cccc(C(F)(F)F)c3)cc2n1Cc1ccc(OC)c(OC)c1	·	·	·	·	20.5
CN(C)S(=O)(=O)c1cccc(C(=O)NCC2CCCCC2)c1	21.8%	-6.1%	-4.3%	-13.1%	-78.2*
CC[C@@H](C)[C@H](CNC)NC[C@@H](Cc1cccc2ccccc12)NCCc1cccc(C(F)(F)F)c1	-68.6%	?	?	1.3%	-99.1*
COc1ccc(OC)c(N2CC(O)=C(c3nc4ccccc4s3)C2=N)c1	7.2%	-26.2%	-8.9%	25.1µM*	-8.8
CCOc1ccc(N(C)S(=O)(=O)c2cc(-c3cc(C)no3)ccc2OC)cc1	-14.8%	-22.8%	i	?	?
CN(CC(=O)Nc1ccc(OC(F)(F)F)cc1)C(=O)c1ccc(N2CCCC2=O)cc1	?	·	·	4.47µM*	-69.7*
Cc1ccc(CNC(=O)CN2C(=O)C3CCCCN3c3ccc(C(=O)N(C)C)cc32)cc1 (configuration not stated)	11.7%	-7.3%	-2.1%	·	0.9
CC(=O)c1cccc(NC(=O)C2(C)Cc3c(-c4ccccc4)ccnc3O2)c1 (configuration not stated)	?	-3.3%	-17.1%	·	-16.0
COc1cc(SC)ccc1C(=O)Nc1ccc(Cl)cn1	10µM*	-0.1%	-12.0%	6.8%	-74.9*
CC(C)(C)C(=O)Cn1c(=N)n(Cc2ccccc2Cl)c2ccccc21	?	-23.6%	-7.2%	-19.8%	13.4
O=C(Nc1ccc(S(=O)(=O)N2CCCCC2)cc1)c1ccc(CN2CCc3ccccc3C2)cc1	?	?	·	35.5µM*	-73.8*
O=[N+]([O-])c1ccc(N=Nc2c(Cl)cc(O)cc2Cl)cc1	?	?	?	5.01µM*	-99.9*
O=C(NCc1ccc(F)cc1)c1cc(C2CCCN(C(=O)c3ccc4ccccc4c3)C2)on1 (configuration not stated)	?	-25.5%	-13.7%	·	-24.5
O=C(c1ccc(Oc2ccc(C(F)(F)F)cc2[N+](=O)[O-])cc1)N1CCOCC1	?	-18.5%	?	-11.4%	-82.5*
COc1ccccc1N1CCN(CC(O)COc2ccc(S(=O)(=O)N3CCOCC3)cc2)CC1 (configuration not stated)	·	-17.9%	-22.3%	?	-69.6*
Cc1ncsc1CCC(=O)N1CCCC(c2nc(-c3ccncc3)ncc2-c2ccccc2)C1 (configuration not stated)	?	-14.3%	-24.7%	·	·
Cc1ccc(NC(=O)Cn2c(-c3ccc(F)cc3)cnc2SCC(=O)Nc2c(C)cccc2C)cc1	-19.8%	-3.5%	0.9%	0.8%	-77.7*
Cc1ccc(NC(=O)c2ccc(CN3CCc4ccccc4C3)cc2)cc1	8.0%	-20.8%	?	?	-79.5*
CCOc1ccccc1NC(=O)NCc1ccc2c(c1)CCN2C(=O)c1ccccc1	0.0%	?	?	·	-82.0*
Cc1ccc(CNC(=O)CC(C)CC2=NS(=O)(=O)c3ccccc3N2)cc1 (configuration not stated)	-11.0%	-9.9%	-8.5%	·	2.1
COc1cccc(-c2cc(C(F)(F)F)nc(NCc3ccc(F)cc3)n2)c1	-16.1%	-7.2%	-13.8%	·	-17.3
O=C(O)Cc1c(C(=O)O)nnn1-c1ccc(Cl)cc1Cl	-1.9%	·	·	8.3%	-65.5*
CN(Cc1ccc(F)cc1)C(=O)c1cccc(S(=O)(=O)N2CCN(c3ccccc3)CC2)c1	?	-26.0%	-26.2%	12.6µM*	-26.6
COc1ccc(S(=O)(=O)N(C)C[C@H]2Oc3ccc(NC(=O)Nc4ccc5c(c4)OCO5)cc3C(=O)N([C@H](C)CO)C[C@@H]2C)cc1	-16.3%	-27.0%	i	-10.1%	-11.5
CCC[C@@H](CN[C@@H](CNC)C(C)C)NCCCCc1ccccc1	-16.5%	?	i	?	?
SMILES	FMDV antiviral	VACV Venus inh	VACV mCherry inh	HCV inhibitor	HCMV antiviral
COc1ccc(NC(=O)N2CCCC3(CCN(C(C)=O)CC3)C2)cc1	7.7%	·	·	·	·
O=C1CCc2cc(S(=O)(=O)N3CCC(C(=O)NCCC4=CCCCC4)CC3)ccc2N1	-12.7%	-8.9%	-12.8%	-7.5%	-98.5*
CN1C(=O)C(Cl)(Cl)C(=O)c2ccccc21	28.2µM*	-6.8%	-8.2%	1.4%	·
COc1ccc(CNc2cccc3[nH]c(C(F)(F)F)nc23)cc1	-25.4%	-6.5%	?	3.16µM*	-27.7
Cc1cc(C)c(NS(=O)(=O)c2ccc(-c3cnc(C4CC4)o3)cc2)c(C)c1	-8.1%	-29.7%	-28.9%	·	-91.9*
CCOc1ccc(CNC(=O)c2ccc(Sc3ccc(Cl)cc3)c(NC(C)=O)c2)cc1	-29.6%	?	?	-29.0%	-18.2
Cn1c(=O)cc(SCC(=O)N2CCN(c3ccccc3F)CC2)c2ccc(Cl)cc21	10.4%	12.1%	0.9%	·	24.8
Cc1cc(NC2CCCC2)n2ncc(-c3ccccc3)c2n1	39.8µM*	-5.8%	3.0%	?	-90.0*
COc1cc(CN2CCc3nc(N4CCN(c5ccccc5F)CC4)ncc3C2)ccc1OC(C)C	?	?	?	·	-19.5
COc1cc(C(=O)CC2(O)C(=O)N(Cc3ccccc3Cl)c3ccccc32)cc(OC)c1OC (configuration not stated)	-11.7%	-5.7%	-10.3%	·	-70.7*
CCCCn1nnc(NC(=S)NC(=O)c2ccc(OCC)c([N+](=O)[O-])c2)n1	-12.0%	1.26µM*	?	-29.5%	?
COc1cc(CO)ccc1OCc1nnnn1-c1ccc(C)cc1	-8.7%	·	·	-17.8%	-63.4*
CCc1ccc(OCC(=O)N/N=C(\C)c2ccc3c(c2)OCCO3)cc1	5.8%	-13.8%	i	-3.9%	-36.4
CCCCC(=O)NC(=S)Nc1nnn(CCC)n1	14.3%	?	?	-2.9%	-98.2*
O=C(CCN1C(=O)/C(=C/c2ccccc2)SC1=S)NCCc1ccc(O)cc1	-0.8%	·	·	?	·
O=[N+]([O-])c1ccc(N2CCN(C(=S)NCc3ccc(Cl)cc3)CC2)cc1	?	?	-27.1%	11.2µM*	-90.2*
COC(=O)c1cc(=O)n(-c2ccccc2)c(=Nc2ccccc2)s1	12.6µM*	5.01µM*	?	?	-35.2
Cc1cc(C)c(NC(=O)c2cc(C)nc3c2c(C)nn3-c2cccc(F)c2)c(C)c1	-11.8%	-7.9%	-10.1%	·	21.7
O=C(NCc1ccccc1)C(c1ccc(-c2ccccc2)cc1)N1CCN(C(=O)C2CCCO2)CC1 (configuration not stated)	-14.7%	?	2.82µM*	·	?
CCCCn1nc2cc(C(=O)NCc3ccccc3OC)ccc2c1OCC	8.1%	-4.6%	-6.9%	3.55µM*	5.8
CC1=Nc2cc(C(=O)NCC3CCCO3)ccc2Sc2ccc(C)cc21 (configuration not stated)	10.8%	·	·	11.1%	-71.8*
Oc1c(Br)cc(Br)c2cccnc12	0.0%	-5.1%	-18.9%	?	19.6
Cc1ccc(C2=NCC(C)n3nc4cc(C(F)(F)F)ccc4c32)cc1 (configuration not stated)	·	·	·	·	58.7
